In PubChem BioAssay (NCATS):
Inconclusive results are not listed. Activity calls are given as the source filed them. Calls come from the whole dose curve; as a rule, active = well fitted cell-killing curve with a large enough effect; inconclusive = small, poorly fitted or top-dose-only effect, or effect the other way; inactive = no such curve, though single readings can be large or run the other way.

How the values were obtained:
[1] = Quantitative High-Throughput drug screen in 47 multiple myeloma cell lines against the NCATS MIPE library collection: KMS28PE_JCRB cell viability assay (AID 1918983); settings: KMS28PE multiple myeloma viability, CellTiter-Glo ATP, 48 h; series mostly up to 45.8 µM; note: nearly all actives have a fitted effect of over 35% in size
In short: (§1)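 Viability after 48 h drug exposure was measured as ATP-dependent luminescence. Cells, 500 per well, sat at 37 °C under 5% CO2; DMSO wells set 100%, media-only wells 0%.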

[2] = Quantitative High-Throughput drug screen in 47 multiple myeloma cell lines against the NCATS MIPE library collection: L363_DSMZ cell viability assay (AID 1918984); settings: L363 myeloma viability, CellTiter-Glo ATP luminescence, 48 h; series mostly up to 45.8 µM; note: nearly all actives have a fitted effect of over 40% in size
In short: as §1

[3] = Quantitative High-Throughput drug screen in 47 multiple myeloma cell lines against the NCATS MIPE library collection: KMS34_JCRB cell viability assay (AID 1918985); settings: KMS34 myeloma viability, CellTiter-Glo ATP luminescence, 48 h; series mostly up to 45.8 µM; note: nearly all actives have a fitted effect of over 40% in size
In short: as §1

[4] = Quantitative High-Throughput drug screen in 47 multiple myeloma cell lines against the NCATS MIPE library collection: OCIMY7_PLB cell viability assay (AID 1918987); settings: OCI-MY7 myeloma viability, CellTiter-Glo ATP, 48 h; series mostly up to 45.8 µM; note: nearly all actives have a fitted effect of over 65% in size
In short: as §1

[5] = Quantitative High-Throughput drug screen in 47 multiple myeloma cell lines against the NCATS MIPE library collection: OCIMY5_PLB cell viability assay (AID 1918988); settings: OCI-MY5 myeloma viability, ATP luminescence, 48 h; series mostly up to 45.8 µM; note: nearly all actives have a fitted effect of over 65% in size
In short: as §1

[6] = Quantitative High-Throughput drug screen in 47 multiple myeloma cell lines against the NCATS MIPE library collection: OPM1_PLB cell viability assay (AID 1918989); settings: CellTiter-Glo, 48 h; series mostly up to 45.8 µM; note: nearly all actives have a fitted effect of over 40% in size
In short: as §1

[7] = Quantitative High-Throughput drug screen in 47 multiple myeloma cell lines against the NCATS MIPE library collection: SKMM1_PLB cell viability assay (AID 1919863); settings: SKMM1 myeloma viability, CellTiter-Glo ATP, 48 h; viability: stronger effect = lower value; note: nearly all actives have a fitted effect of over 35% in size
In short: as §1

[8] = Quantitative High-Throughput drug screen in 47 multiple myeloma cell lines against the NCATS MIPE library collection: U266_ATCC cell viability assay (AID 1919864); settings: U266 myeloma viability, CellTiter-Glo ATP luminescence, 48 h; series mostly up to 45.8 µM; note: nearly all actives have a fitted effect of over 35% in size
In short: as §1

[9] = Quantitative High-Throughput drug screen in 47 multiple myeloma cell lines against the NCATS MIPE library collection: XG6_PLB cell viability assay (AID 1919865); settings: XG6 myeloma viability, CellTiter-Glo ATP luminescence, 48 h; series mostly up to 45.8 µM; note: nearly all actives have a fitted effect of over 40% in size
In short: as §1

[10] = Quantitative High-Throughput drug screen in 47 multiple myeloma cell lines against the NCATS MIPE library collection: XG1_PLB cell viability assay (AID 1919866); settings: CellTiter-Glo ATP, 48 h; series mostly up to 45.8 µM; note: nearly all actives have a fitted effect of over 35% in size
In short: as §1
Potency is the fitted concentration of half-maximal effect.

CCCc1nc(C)c2c(=O)[nH]c(-c3cc(S(=O)(=O)N4CCN(CC)CC4)ccc3OCC)nn12
active: Potency [1] 8.33 µM | Potency [2] 4.18 µM | Potency [3] 3.72 µM | Potency [4] 5.9 µM | Potency [5] 5.9 µM | Potency [6] 7.43 µM | Potency [7] 9.35 µM | Potency [8] 5.9 µM | Potency [9] 4.69 µM | Potency [10] 5.9 µM

COCCCOc1cc(C[C@@H](C[C@H](N)[C@@H](O)C[C@H](C(=O)NCC(C)(C)C(N)=O)C(C)C)C(C)C)ccc1OC
inactive: Potency [1] | Potency [2] | Potency [3] | Potency [5] | Potency [6] | Potency [9] | Potency [10]

CCOC(=O)c1ccc(OC(=O)CCCCCN=C(N)N)cc1
inactive: Potency [1] | Potency [2] | Potency [3] | Potency [6] | viability [7] 127% | Potency [8] | Potency [9] | Potency [10]

Cc1cc(NS(=O)(=O)c2ccc(N)cc2)no1
active: Potency [8] 10.5 µM
inactive: Potency [1] | Potency [2] | Potency [3] | Potency [6] | viability [7] 140%

Oc1c(Cl)cc(Cl)c2cccnc12
active: Potency [1] 20.9 µM | Potency [2] 9.35 µM | Potency [3] 16.6 µM | Potency [5] 6.62 µM | Potency [6] 10.5 µM | Potency [7] 18.7 µM | Potency [8] 8.33 µM | Potency [9] 4.69 µM | Potency [10] 11.8 µM

CCc1c2c(nc3ccc(OC(=O)N4CCC(N5CCCCC5)CC4)cc13)-c1cc3c(c(=O)n1C2)COC(=O)[C@]3(O)CC
active: Potency [1] 1.87 µM | Potency [2] 0.0372 µM | Potency [3] 1.18 µM | Potency [4] 0.296 µM | Potency [5] 1.48 µM | Potency [6] 13.2 µM | Potency [7] 0.526 µM | Potency [8] 0.166 µM | Potency [9] 0.418 µM

Cc1nnc(C(=O)NC(C)(C)c2nc(C(=O)NCc3ccc(F)cc3)c(O)c(=O)n2C)o1
inactive: Potency [1] | Potency [2] | Potency [3] | Potency [4] | Potency [6] | viability [7] 152% | Potency [8] | Potency [9] | Potency [10]

CCOC(=O)[C@H](CCc1ccccc1)N[C@H]1CS[C@H](c2cccs2)CN(CC(=O)O)C1=O
active: Potency [1] 18.7 µM | Potency [2] 0.662 µM | Potency [3] 10.5 µM | Potency [5] 16.6 µM | Potency [6] 5.9 µM | Potency [7] 14.8 µM | Potency [8] 5.9 µM | Potency [9] 2.35 µM | Potency [10] 0.935 µM

COc1ccccc1OCC(O)COC(N)=O (centres undefined)
inactive: Potency [1] | Potency [2] | Potency [3] | Potency [6] | viability [7] 136% | Potency [8] | Potency [9] | Potency [10]

COc1ccc2c(c1)c(CC(=O)OCC(=O)O)c(C)n2C(=O)c1ccc(Cl)cc1
inactive: Potency [1] | Potency [2] | Potency [3] | Potency [6] | viability [7] 138% | Potency [8] | Potency [9] | Potency [10]

OCc1ccc(-c2nn(Cc3ccccc3)c3ccccc23)o1
inactive: Potency [1] | Potency [2] | Potency [3] | Potency [10]
active: Potency [5] 16.6 µM | Potency [6] 18.7 µM | Potency [7] 5.9 µM

CC(C)C[C@H](NC(=O)[C@H](CCc1ccccc1)NC(=O)CN1CCOCC1)C(=O)N[C@@H](Cc1ccccc1)C(=O)N[C@@H](CC(C)C)C(=O)[C@@]1(C)CO1
active: Potency [1] 0.003 µM | Potency [2] 0.001 µM | Potency [3] 0.0059 µM | Potency [5] 0.0033 µM | Potency [6] 0.0093 µM | Potency [7] 0.0209 µM | Potency [8] 0.0047 µM | Potency [9] 0.001 µM | Potency [10] 0.001 µM

O=C(O)c1cc(=O)[nH]c(=O)[nH]1
active: Potency [1] 5.9 µM
inactive: Potency [2] | Potency [3] | Potency [6] | viability [7] 112% | Potency [8] | Potency [9] | Potency [10]

O=C(O)c1cccnc1
inactive: Potency [1] | Potency [2] | Potency [3] | Potency [6] | viability [7] 107% | Potency [8]

Nc1nc(N)nc(-c2cc(Cl)ccc2Cl)n1
inactive: Potency [1] | Potency [2] | Potency [3] | Potency [6] | viability [7] 131% | Potency [8] | Potency [10]

COC(=O)Nc1nc2ccc(Sc3ccccc3)cc2[nH]1
active: Potency [1] 5.26 µM | Potency [2] 0.469 µM | Potency [3] 2.96 µM | Potency [5] 1.18 µM | Potency [6] 1.66 µM | Potency [7] 3.32 µM

CC(C)(C#N)c1cc(Cn2cncn2)cc(C(C)(C)C#N)c1
inactive: Potency [1] | Potency [2] | Potency [3] | Potency [5] | Potency [6] | Potency [9] | Potency [10]

CC(=O)Oc1ccccc1C(=O)Nc1ncc([N+](=O)[O-])s1
active: Potency [1] 38.2 µM | Potency [2] 17.1 µM | Potency [3] 42.9 µM | Potency [4] 21.5 µM | Potency [5] 13.6 µM | Potency [6] 24.1 µM | Potency [7] 38.2 µM | Potency [9] 24.1 µM | Potency [10] 30.3 µM

CCn1cc(C(=O)O)c(=O)c2cc(F)c(N3CCN(C)CC3)cc21
active: Potency [2] 5.26 µM | Potency [7] 5.26 µM
inactive: Potency [1] | Potency [3] | Potency [5] | Potency [8] | Potency [10]

CCOCC(O)COc1ccc(NC(=O)CC[S+](C)C)cc1 (centres undefined)
inactive: Potency [1] | Potency [2] | Potency [3] | Potency [5] | Potency [6] | viability [7] 111% | Potency [9] | Potency [10]

COc1cc2nc(N3CCCN(C)CC3)nc(NC3CCN(Cc4ccccc4)CC3)c2cc1OC
active: Potency [1] 16.6 µM | Potency [2] 1.66 µM | Potency [3] 8.33 µM | Potency [5] 11.8 µM | Potency [6] 2.35 µM | Potency [7] 7.43 µM | Potency [8] 2.35 µM | Potency [9] 2.35 µM | Potency [10] 2.96 µM

NS(=O)(=O)c1cc2c(cc1Cl)NC(C(Cl)Cl)NS2(=O)=O (centres undefined)
inactive: Potency [1] | Potency [2] | Potency [3] | Potency [5] | Potency [6] | viability [7] 112% | Potency [9] | Potency [10]

CNC(=O)c1cc(Oc2ccc(NC(=O)Nc3ccc(Cl)c(C(F)(F)F)c3)cc2)ccn1
active: Potency [1] 26.4 µM | Potency [2] 6.62 µM | Potency [3] 20.9 µM | Potency [5] 23.5 µM | Potency [6] 10.5 µM | Potency [7] 29.6 µM | Potency [8] 23.5 µM | Potency [9] 0.148 µM | Potency [10] 5.9 µM

COc1cc(NCc2ccc3nc(N)nc(N)c3c2C)cc(OC)c1OC
active: Potency [1] 14.8 µM | Potency [2] 0.935 µM | Potency [3] 3.72 µM | Potency [5] 6.62 µM | Potency [6] 5.9 µM | Potency [7] 11.8 µM | Potency [8] 1.48 µM | Potency [9] 11.8 µM | Potency [10] 3.72 µM

CCN[C@H]1C[C@H](C)S(=O)(=O)c2sc(S(N)(=O)=O)cc21
inactive: Potency [1] | Potency [2] | Potency [3] | Potency [5] | Potency [6] | Potency [8]

CCCN[C@H]1CCc2nc(N)sc2C1
inactive: Potency [1] | Potency [2] | Potency [3] | Potency [6] | viability [7] 141% | Potency [8] | Potency [9] | Potency [10]

NC(N)=NC(N)=NCCc1ccccc1
active: Potency [1] 5.26 µM | Potency [2] 14.8 µM | Potency [3] 1.66 µM | Potency [5] 13.2 µM | Potency [6] 20.9 µM | Potency [10] 7.43 µM

CN1CCCC(n2nc(Cc3ccc(Cl)cc3)c3ccccc3c2=O)CC1 (centres undefined)
active: Potency [1] 13.2 µM | Potency [2] 9.35 µM | Potency [3] 10.5 µM | Potency [5] 1.18 µM | Potency [6] 2.64 µM | Potency [7] 20.9 µM | Potency [8] 2.64 µM | Potency [9] 1.05 µM | Potency [10] 1.48 µM

CN1CCN(c2c(F)cc3c(=O)c(C(=O)O)cn4c3c2OCN4C)CC1
inactive: Potency [1] | Potency [2] | Potency [3] | Potency [5] | Potency [6] | Potency [8] | Potency [10]

C[C@@H](NCCCc1cccc(C(F)(F)F)c1)c1cccc2ccccc12
inactive: Potency [1] | Potency [2] | Potency [3] | Potency [5] | viability [7] 110% | Potency [8] | Potency [9]

CCC(=O)O[C@]1(C(=O)CCl)[C@@H](C)C[C@H]2[C@@H]3CCC4=CC(=O)C=C[C@]4(C)[C@@]3(F)[C@@H](O)C[C@@]21C
active: Potency [2] 0.0093 µM | Potency [5] 1.32 µM
inactive: Potency [1] | Potency [3] | Potency [6] | viability [7] 109% | Potency [9] | Potency [10]

Nc1nc(F)nc2c1ncn2[C@@H]1O[C@H](CO)[C@@H](O)[C@@H]1O
active: Potency [1] 0.372 µM | Potency [2] 0.148 µM | Potency [3] 0.296 µM | Potency [5] 0.0743 µM | Potency [6] 0.743 µM | Potency [7] 0.332 µM | Potency [8] 0.296 µM | Potency [9] 0.209 µM | Potency [10] 0.418 µM

N=C(N)c1ccc(OCCCCCOc2ccc(C(=N)N)cc2)cc1
inactive: Potency [2]
active: Potency [1] 14.8 µM | Potency [3] 20.9 µM | Potency [5] 14.8 µM | Potency [6] 11.8 µM | Potency [7] 20.9 µM | Potency [8] 23.5 µM | Potency [9] 16.6 µM | Potency [10] 4.69 µM

Cn1c(=O)c2c(ncn2CC(O)CO)n(C)c1=O (centres undefined)
active: Potency [2] 5.26 µM
inactive: Potency [1] | Potency [3] | Potency [5] | Potency [6] | Potency [9]

Cc1ccc(S(=O)(=O)N[C@@H](Cc2ccccc2)C(=O)CCl)cc1
active: Potency [1] 20.9 µM | Potency [2] 11.8 µM | Potency [3] 20.9 µM | Potency [5] 7.43 µM | Potency [6] 9.35 µM | Potency [7] 18.7 µM | Potency [8] 18.7 µM | Potency [9] 14.8 µM | Potency [10] 7.43 µM

NC1(c2ccc(-c3nc4ccn5c(=O)[nH]nc5c4cc3-c3ccccc3)cc2)CCC1
active: Potency [1] 6.62 µM | Potency [2] 2.64 µM | Potency [3] 9.35 µM | Potency [6] 3.32 µM | Potency [7] 7.43 µM | Potency [8] 20.9 µM | Potency [9] 20.9 µM | Potency [10] 20.9 µM
